# Measured values: the supplement of paper PMC10981050
# Where “and” joins values, the source holds several entries; their conditions need not be identical. Equal values may be shown once. Where a name gives a salt, the structure may show the parent alone.
# Assays:
# Test in all cases: cell viability relative to vehicle control; higher = less cytotoxic
# Conditions in all cases: 10 µM
# K562 = test system: K562
# Method in brief: (§1)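 Each screen used CRISPR-edited mutant and wild-type clones from four leukaemia lines. Compounds were acoustically dispensed at a single 10 µM dose, and CellTiter-Glo luminescence was read after 48 h with the supernatant first removed. Viability was analysed in Genedata Screener and given as percent of the on-plate vehicle control.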
# MARIMO = test system: MARIMO
# Method in brief: as §1
# MOLM14 = test system: MOLM14
# Method in brief: as §1
# OCI-AML2 = test system: OCI-AML2
# Method in brief: as §1
SMILES,cell viability (K562; SRSF2 genotype: SRSF2 P95H/wt),cell viability (K562; SRSF2 genotype: SRSF2 wt/wt),cell viability (MARIMO; SRSF2 genotype: SRSF2 P95H/wt),cell viability (MARIMO; SRSF2 genotype: SRSF2 wt/wt),cell viability (MOLM14; SRSF2 genotype: SRSF2 P95H/wt),cell viability (MOLM14; SRSF2 genotype: SRSF2 wt/wt),cell viability (OCI-AML2; SRSF2 genotype: P95H/wt),cell viability (OCI-AML2; SRSF2 genotype: wt/wt)
CCN(CCCc1ccccc1)CCCc1ccccc1 [Alverine Citrate],75.1% and 81.5%,80.6%,69.5%,83.8%,80.3%,87.4%,87.6%,86.5%
CS(=O)(=O)Nc1ccc([N+](=O)[O-])cc1Oc1ccccc1 [Nimesulide],105% and 109%,99.8%,102%,108%,109%,103%,101%,110%
CC(=O)O[C@@H]1C[C@@]23C[C@@]24CC[C@H](O[C@@H]2OC[C@@H](O)[C@H](O)[C@H]2O)C(C)(C)[C@@H]4CC=C3[C@]2(C)C[C@@H]3OC4(C[C@@H](C)[C@@H]3[C@@]12C)OC(O)C1(C)OC41 (stereo not given in full) [Cimicifugoside],110% and 103%,105%,109%,111%,108%,106%,99%,96%
c1cc2c(c3c1C[C@H]1c4cc5c(cc4CCN1C3)OCO5)OCO2 [Stylopine hydrochloride],90.4% and 91.9%,91.4%,97.7%,96.3%,88%,94%,92.8%,97.5%
CC1(N)CCN(c2cnc(-c3cccc(Cl)c3Cl)c(N)n2)CC1 [SHP099 hydrochloride],64.7% and 71.4%,71.9%,96%,106%,29.6%,22.8%,25.4%,38.7%
OCCOCCN1CCN(C(c2ccccc2)c2ccc(Cl)cc2)CC1 (stereo not given) [Hydroxyzine pamoate],88.7% and 98%,100%,79.8%,91.8%,79.9%,96.4%,87.9%,94.6%
"Cc1ccc2c(c1)C(=O)C1(O)CCN(c3ccccc3)C1=N2 (single isomer, unassigned; (-)) [(-)-Blebbistatin]",93.5% and 92.5%,94%,88.4%,98.6%,61.3%,60.7%,80.5%,90.4%
Cc1cc(C(=O)O)n[nH]1,108% and 101%,103%,104%,111%,96.4%,111%,101%,104%
Cc1nc(=O)c2cc(CN(C)c3ccc(C(=O)N[C@@H](CCC(=O)O)C(=O)O)s3)ccc2[nH]1 [Raltitrexed (Tomudex)],94.9% and 108%,58.7%,94.3%,105%,104%,80.6%,106%,118%
CCOC(=O)C1=C(C)NC(C)=C(C(=O)OCC)C1 [Diludine],99.6% and 92.2%,104%,94.3%,99.7%,104%,99.3%,99.3%,93.9%
COc1ccc(C(=O)O)cc1O [Isovanillic acid],97.7% and 89.4%,95.3%,85.2%,97.5%,87.1%,90.6%,82.2%,86.7%
C#C[C@]1(O)CC[C@H]2[C@@H]3CCC4=CCCC[C@@H]4[C@H]3C(=C)C[C@@]21CC [Desogestrel],77.9% and 78.3%,78.7%,75.4%,81.7%,71.4%,79.9%,61%,63%
C[C@]12CC[C@@H]3c4ccc(OC(=O)c5ccccc5)cc4CC[C@H]3[C@@H]1CC[C@@H]2O [Estradiol Benzoate],62.1% and 62.4%,77.2%,54.6%,35.6%,82.6%,76.1%,58.4%,46.7%
"OCc1ccccc1O[C@@H]1O[C@H](CO)[C@@H](O)[C@H](O)[C@H]1O [Salicin (Salicoside, Salicine)]",101% and 103%,110%,103%,106%,99.7%,104%,105%,112%
O=C(c1ccccc1)c1ccc2n1CCC2C(=O)O (stereo not given) [Ketorolac],102% and 98.1%,99.6%,100%,102%,98.2%,102%,103%,108%
CC[C@H]1OC(=O)[C@H](C)[C@@H](O[C@H]2C[C@@](C)(OC)[C@@H](O)[C@H](C)O2)[C@H](C)[C@@H](O[C@@H]2O[C@H](C)C[C@H](N(C)C)[C@H]2O)[C@](C)(O)C[C@@H](C)CN[C@H](C)[C@@H](O)[C@]1(C)O [Azathramycin],104% and 112%,115%,107%,104%,109%,108%,111%,97.8%
CCCCCCC1CCC(=O)O1 (stereo not given),96.5% and 97.2%,97.8%,97.3%,101%,103%,102%,96.3%,106%
CC(C)=CCCC(C)(O)C1CCC2(C)C1C(O)CC1C3(C)CCC(O)C(C)(C)C3CCC12C [(20S)-Protopanaxadiol],98% and 105%,107%,96.7%,109%,102%,102%,115%,93.5%
"CCC(=O)O[C@]1(C(=O)SCF)[C@H](C)C[C@H]2[C@@H]3C[C@H](F)C4=CC(=O)C=C[C@]4(C)[C@@]3(F)[C@@H](O)C[C@@]21C [Fluticasone propionate (Flonase, Veramyst)]",92.7% and 86.5%,88%,87.8%,99%,85.3%,83.2%,86.7%,108%
CC1OC(OC2CCC3(C)C(CCC4(C)C3C=CC3=C5CC(C)(C)CCC5(CO)C(O)CC34C)C2(C)CO)C(O)C(OC2OC(CO)C(O)C(O)C2O)C1O (stereo not given) [Saikosaponin B2],93.5% and 88.7%,86.8%,91.5%,106%,96.3%,95.1%,93.9%,100%
Nc1nc(N)c2nc(-c3cccc(O)c3)cnc2n1,80.3% and 89.9%,83.4%,63.7%,59.2%,57.2%,57.8%,48.7%,53.1%
Cn1cc(C2=C(c3ccc(Cl)cc3Cl)C(=O)NC2=O)c2ccccc21,97.9% and 94.8%,94.2%,94.7%,105%,103%,99.1%,95.8%,107%
O=C(O)CC(C(=O)O)n1c(O)c(C2=c3cc(Br)ccc3=NC2=O)sc1=S (stereo not given),96.1% and 99.4%,99.6%,97.7%,100%,81.8%,89.4%,113%,103%

SMILES,cell viability (K562; SRSF2 genotype: SRSF2 P95H/wt),cell viability (K562; SRSF2 genotype: SRSF2 wt/wt),cell viability (MARIMO; SRSF2 genotype: SRSF2 P95H/wt),cell viability (MARIMO; SRSF2 genotype: SRSF2 wt/wt),cell viability (MOLM14; SRSF2 genotype: SRSF2 P95H/wt),cell viability (MOLM14; SRSF2 genotype: SRSF2 wt/wt),cell viability (OCI-AML2; SRSF2 genotype: P95H/wt),cell viability (OCI-AML2; SRSF2 genotype: wt/wt)
CC1(C)C(O[C@@H]2OC[C@@H](O)[C@H](O)[C@H]2O)CC[C@]23CC24CC[C@]2(C)[C@@H]([C@@]5(C)CC[C@@H](C(C)(C)O)O5)[C@H](O)C[C@@]2(C)C4C[C@@H](O[C@@H]2O[C@H](CO)[C@@H](O)[C@H](O)[C@H]2O)C13 (stereo not given in full) [Astragaloside IV],110% and 114%,113%,112%,102%,108%,114%,116%,102%
COc1ccc([C@@H]2CC(=O)c3c(O)cc(O[C@@H]4O[C@H](CO)[C@@H](O)[C@H](O)[C@H]4O[C@@H]4O[C@@H](C)[C@H](O)[C@@H](O)[C@H]4O)cc3O2)cc1O [Neohesperidin],109% and 102%,100%,97.2%,102%,104%,109%,116%,127%
Nc1c(Br)cc(Br)cc1CN[C@H]1CC[C@H](O)CC1 [Ambroxol HCl],103% and 109%,105%,106%,102%,101%,107%,104%,101%
C[S+](CC[C@H](N)C(=O)[O-])C[C@H]1O[C@@H](n2cnc3c(N)ncnc32)[C@H](O)[C@@H]1O (stereo not given in full) [Ademetionine disulfate tosylate],105% and 97.3%,103%,102%,110%,112%,115%,117%,110%
O=C(NO)c1ccc(CC(=O)N(CCO)c2ccccc2)cc1,87.2% and 92.2%,86.2%,78.9%,90.4%,71.9%,73.6%,77.2%,81.6%
c1cncc(-c2cn[nH]n2)c1,78.5% and 56.7%,64.2%,88.4%,96.6%,88.6%,99.2%,31.8%,34.6%
CCCCCCOC(=O)c1cc(=O)c(O)c2c(O)c(O)c(OC)cc2c1,14.8% and 16.8%,46.8%,45.2%,45.2%,61.5%,58.9%,19.8%,42.4%
COc1cc(CCC(C)=O)ccc1O [Vanillylacetone],104% and 93.6%,91.8%,100%,108%,101%,101%,97.8%,108%
COc1ccc(CNCc2cccc3ccccc23)cc1,91.6% and 97%,95.1%,88.5%,97.4%,97.4%,101%,92.4%,101%
CCCCC(=O)O[C@]1(C(=O)CO)[C@@H](C)C[C@H]2[C@@H]3CCC4=CC(=O)C=C[C@]4(C)[C@@]3(F)[C@@H](O)C[C@@]21C [Betamethasone valerate (Betnovate)],94.9% and 101%,94.8%,96.9%,110%,90.8%,93.7%,94.5%,116%
CCCCNc1ncc2c(-c3ccc(CN4CCN(C)CC4)cc3)cn([C@H]3CC[C@H](O)CC3)c2n1,5.45% and 6.26%,6.13%,8.07%,5.67%,0.26%,0.23%,1.56%,5.54%
O=C(O)CCCC[C@@H]1CCSS1 (racemic) [Thioctic acid],94.1% and 87.7%,88.3%,93.1%,99.4%,92.8%,94.1%,97.1%,98.9%
CC(=O)Oc1ccc2c(c1)Oc1cc(OC(C)=O)ccc1C21OC(=O)c2cc(C(=O)ON3C(=O)CCC3=O)ccc21.CC(=O)Oc1ccc2c(c1)Oc1cc(OC(C)=O)ccc1C21OC(=O)c2ccc(C(=O)ON3C(=O)CCC3=O)cc21,90.8% and 93.8%,99.6%,98.1%,77.4%,92.8%,63.6%,75.5%,77.9%
C[C@H](CSC(=O)c1ccccc1)C(=O)N1C[C@@H](Sc2ccccc2)C[C@H]1C(=O)O [Zofenopril calcium],106% and 100%,106%,104%,96.9%,98.3%,108%,116%,121%
O=C(c1ccc(/C=C/c2n[nH]c3ccccc23)cc1)N1CCNCC1,42.2% and 62.9%,27.7%,38.9%,36.2%,2.78%,7.69%,7.33%,14.9%
COc1ccnc(C[S+]([O-])c2nc3cc(OC(F)F)ccc3[nH]2)c1OC (stereo not given) [Pantoprazole (Protonix)],103% and 104%,102%,109%,103%,115%,112%,113%,96.5%
Nc1ncnc2c1ncn2[C@@H]1O[C@H](COP(=O)(O)O)[C@@H](O)[C@H]1O [5'-Adenylic acid],99.5% and 92.5%,90.4%,84%,87.2%,87.1%,89.3%,99.6%,93.9%
CC(C)C(=O)Nc1ccc([N+](=O)[O-])c(C(F)(F)F)c1 [Flutamide (Eulexin)],92.3% and 90.8%,101%,90.3%,92.3%,96.8%,95.4%,90.5%,90.1%
CO[C@@H]1[C@@H](O[C@@H]2O[C@H](C)[C@@H](O[C@H]3C[C@@](C)(O)[C@@H](O)[C@H](C)O3)[C@H](N(C)C)[C@H]2O)[C@@H](CC=O)C[C@@H](C)[C@@H](O[C@H]2CC[C@H](N(C)C)[C@@H](C)O2)/C=C/C=C/C[C@@H](C)OC(=O)C[C@H]1OC(C)=O [Acetylspiramycin (ASPM)],87.2% and 93.6%,89.4%,91.4%,90.3%,84.4%,90.9%,83.1%,76.8%
COC(=O)C1=CO[C@@H](O[C@@H]2O[C@H](CO)[C@@H](O)[C@H](O)[C@H]2O)[C@@H]2[C@H](C)O[C@@H](O)C[C@H]12 [Morroniside],93.4% and 87.6%,93%,85.3%,97.1%,88.1%,89.3%,88.8%,106%
CCCC[C@@H](C=O)NC(=O)[C@H](CC(C)C)NC(=O)OCc1ccccc1 [Calpeptin],91.3% and 95.4%,98.5%,90.9%,95.2%,83.2%,98.9%,96.6%,101%
O=C(O)[C@H]1O[C@@H](Oc2cc3oc(-c4ccccc4)cc(=O)c3c(O)c2O)[C@H](O)[C@@H](O)[C@@H]1O [Baicalin],98.7% and 105%,109%,101%,97.8%,98.7%,107%,99.9%,95.3%
